Test results published in PubChem BioAssay (NCATS).
Where “and” joins values, the source holds several entries; their conditions need not be identical. Equal entries are not always repeated. Records with an inconclusive call do not appear. Values without a mark were called inactive. Calls of active or inactive are those of the source. Calls come from the whole dose curve; as a rule, active = well fitted inhibition curve with a large enough effect; inconclusive = small, poorly fitted or top-dose-only effect; inactive = flat fitted curve, though single readings scatter. Positions of bridges follow the written chain, without caps; N, C: chain ends. Non-standard residues stand in square brackets, D forms with d. Residues, ends and D or L forms follow the SMILES beside them. ξ: configuration not given here. *: point of attachment. Octanoyl(6-Me) = CCC(C)CCCCC(=O)*; ξThr(3R) = C[C@@H](O)C(N)C(=O)O; dDab = NCC[C@@H](N)C(=O)O; Dab = NCC[C@H](N)C(=O)O

experiment: P-glycoprotein substrates identified in KB-8-5-11 adenocarcinoma cell line, qHTS therapeutic library screen (AID 1346987); conditions: KB-8-5-11 (P-gp overexpressing) viability, CellTiter-Glo, 72 h; series mostly up to 44.5 µM; activity change, negative = cytotoxicity: at the top concentration; note: nearly all actives have a fitted effect of over 65% in size
Source text: The ATP-binding cassette transporters P-glycoprotein (P-gp) is known to limit brain penetration of many chemotherapy drugs. […] As such, we developed a high-throughput screen (HTS) to identify substrates of P-gp from a series of chemical libraries including the National Center for Advancing Translational Sciences Pharmaceutical Collection NPC, 2,816 compounds), testing a total of 10,804 compounds, most of which have known mechanisms of action. We used the CellTiter-Glo viability assay to test library compounds against the parental KB-3-1 human cervical adenocarcinoma cell line and the colchicine-selected sub-line KB-8-5-11 that over-expresses P-gp. KB-8-5-11 cells were also tested in the presence of a P-gp inhibitor (tariquidar) to assess reversability of transporter-mediated resistance. Of the tested compounds, a total of 90 P-gp substrates were identified including 55 newly identified P-gp substrates. Substrates were confirmed using an orthogonal killing assay against HEK-293 cells transfected with P-gp. As exemplars, we confirmed that […] (cyclin-dependent kinase inhibitor); AT9283, (Janus kinase 2/3 inhibitor); ispinesib (kinesin spindle protein inhibitor); gedatolisib (PKI-587, phosphoinositide 3-kinase/mammalian target of rampamycin inhibitor); GSK-690693 (AKT inhibitor); and KW-2478 (heat shock protein 90 inhibitor) were substrates , and direct ATPase stimulation was assessed. ABCG2 was also found to confer high levels of resistance to AT9283, GSK-690693 and gedatolisib, while ispinesib, AT7519 and KW-2478 were weaker substrates.
The HeLa derivative cell line, KB-3-1, and its colchicine-selected, P-gp-overexpressing subline, KB-8-5-11 were maintained in DMEM with 10% FCS and Pen/Strep with glutamine at 37 degree C in 5% CO2. For KB-8-5-11 cells, colchicine was added to the medium at a concentration of 100 ng/mL. HEK-293 cells transfected with empty vector (pcDNA) or vector containing human ABCB1 (MDR-19) or ABCG2 (R-5) have been described previously (Robey, Lin, Qiu, Chan & Bates, 2011) and were maintained in EMEM supplemented with 10% FCS, Pen/Strep and glutamine with 2 mg/ml G418 to select for the expression of the transporter. Cultures were confirmed to be free of mycoplasma infection using the MycoAlert Mycoplasma Detection Kit (Lonza, Walkersville, MD). For the screen, assay medium was identical to culture medium except for KB-8-5-11 where colchicine was excluded from the medium.
All cell lines were plated into 1536-well plates at 500 cells/well in 5 uL media. Compounds were then pinned in dose-response using a 1536-head pin tool (Kalypsis, San Diego, CA) and plates were incubated at 37 degree C in 5% CO2 for an additional 72 h. CellTiter-Glo reagent (Promega) was dispensed into the wells, incubated for 5 min and luminescence was read on a ViewLux instrument (Perkin-Elmer). Cytotoxic compounds were defined as those that yielded a curve class of -1.1, -1.2, -2.1, -2.2, -2.3, or -2.4, a maximum response of >50% and an AC50 of < 10 uM. Cherry-picked hits from screening analysis were tested with both the KB pair of cell lines, and the pcDNA (empty vector control) and MDR-19 (P-gp overexpressing) pair were tested, in the absence and presence of tariquidar.
% is set by controls: 0 for no effect and ±100 for the full control effect; potency is the fitted concentration of half-maximal effect.

Structure (SMILES)	outcome	Potency	activity change, negative = cytotoxicity
CN(C)c1ccc2cc(C(=O)N[C@@H](CCCN=C(N)CCl)C(=O)NCc3ccccc3)ccc2c1	inactive		
CC(C)[C@H](CO)Nc1nc(Nc2cccc(Cl)c2)c2ncn(C(C)C)c2n1		10.5 µM (active) and 20.6 µM (active)	
c1ccc2c(Oc3nc(Nc4ccc(N5CCOCC5)cc4)c4ncn(C5CCCCC5)c4n3)cccc2c1			5.71%
CC(=O)NC(CS)C(=O)O (stereo not given)			-7.5%
CC(C)(O)Cn1c(NC(=O)c2ccc(-c3cn[nH]c3)s2)nc2cc(CN3CCOCC3)ccc21		3.72 µM (active)	
c1cncc(CN2CCC(n3ncc4c(N5CCOCC5)nc(-c5ccc6[nH]ccc6c5)nc43)CC2)c1		469 nM (active) and 2.31 µM (active)	
C[C@H](CCC(=O)O)[C@H]1CC[C@H]2[C@@H]3[C@H](O)C[C@@H]4C[C@H](O)CC[C@]4(C)[C@@H]3CC[C@]12C			7.14%
c1ccc(CNc2nc(NCc3ccccc3)c3ccccc3n2)cc1		20.9 µM (active)	
NC1=N[C@H]2[C@H](CS[C@H]2CCCCC(=O)O)N1			5.44% [at 17.3 µM]
CC(=O)OCC(=O)[C@@]12N=C(C)O[C@H]1C[C@H]1[C@@H]3CCC4=CC(=O)C=C[C@]4(C)[C@@H]3[C@@H](O)C[C@@]12C	inactive		
COc1ccc2cc([S+]([O-])Cc3ncc(C)c(OC)c3C)nc2c1			-12.8%
N#Cc1cc(NC(=O)Nc2nnc(-c3ccncc3)s2)ccc1-c1cn[nH]c1	inactive		
CCC(C)CCCCC(=O)N[C@@H](CCN)C(=O)NC(C(=O)N[C@H](CCN)C(=O)N[C@@H]1CCNC(=O)C([C@@H](C)O)NC(=O)[C@@H](CCN)NC(=O)[C@@H](CCN)NC(=O)[C@@H](CC(C)C)NC(=O)[C@H](Cc2ccccc2)NC(=O)[C@H](CCN)NC1=O)[C@@H](C)O (stereo partly drawn) ({Octanoyl(6-Me)}-[Dab][ξThr(3R)][dDab][dDab][Dab]F[dL][dDab][dDab][ξThr(3R)]; lactam 4-C)	inactive		
COc1ccc(Nc2nccc(NCCO)n2)cc1			-19.1%
Cc1cc(-c2nnc3n2CCCCC3)c(C)n1-c1ccccc1			-6.56%
CC(C)(C)c1nc2c3cc[nH]c(=O)c3c3cc(F)ccc3c2[nH]1		5.17 µM (active)	
CCCCCCCN(CC)CCCC(O)c1ccc(NS(C)(=O)=O)cc1 (stereo not given)			-10.1%
COc1ccc(C(C)=O)c(O)c1	inactive		
Nc1cccc2c1C(=O)N(C1CCC(=O)NC1=O)C2=O (stereo not given)			-0.964%
O=C(O)C(=O)Nc1cccc(C2=NN=N[N]2)c1			6.28%

Structure (SMILES)	outcome	Potency	activity change, negative = cytotoxicity
CCS(=O)(=O)Nc1ccc2[nH]c(O)c(C(=Nc3ccc(CN4CCCCC4)cc3)c3ccccc3)c2c1			-22.4%
CC[C@]12C=CCN3CC[C@@]4(c5cc([C@@]6(C(=O)OC)C[C@H]7C[C@@H](C(C)(F)F)CN(Cc8c6[nH]c6ccccc86)C7)c(OC)cc5N(C)[C@H]4[C@@](O)(C(=O)OC)[C@H]1OC(C)=O)[C@@H]32		0.743 µM (active)	
COc1ccc(C[C@@H](C)[C@@H](C)Cc2ccc(OC)c(OC)c2)cc1OC		7.43 µM (active)	
O=C(O)C=Cc1ccc(Cn2ccnc2)cc1	inactive		
O=C(C[C@@H]1CC=CCCC(=O)O[C@H](c2ccccc2)CNC1=O)NCc1ccc(Cl)cc1	inactive		
C=CC1=C(C(=O)O)N2C(=O)[C@@H](NC(=O)C(=NO)c3csc(N)n3)[C@H]2SC1			2.36%
CON=C(C(=O)N[C@@H]1C(=O)N2C(C(=O)O)=C(CSC(=O)c3ccco3)CS[C@H]12)c1csc(N)n1	inactive		
O=C(c1ccc(F)cc1)N1CCC[C@H](c2nc(-c3ccc(F)cc3)no2)C1		0.118 µM (active)	
Nc1nc2c(c(=O)[nH]1)N(C=O)[C@H](CNc1ccc(C(=O)N[C@@H](CCC(=O)O)C(=O)O)cc1)CN2	inactive		
COc1cc([C@@H]2c3cc4c(cc3[C@H](O)[C@H]3COC(=O)[C@@H]23)OCO4)cc(OC)c1OC		0.418 µM (active)	
CS(=O)(=O)N1CCc2c(-c3cnc(N)nc3)nc(N3CCOCC3)nc21		1.3 µM (active)	
COc1cc2c(cc1O)CCC1C2CC[C@@]2(C)C1CC[C@@H]2O (stereo not given in full)		1.32 µM (active)	
C=CCNC1=C2C[C@@H](C)C[C@H](OC)[C@@H](O)[C@@H](C)C=C(C)[C@H](OC(N)=O)[C@@H](OC)C=CC=C(C)C(=O)NC(=CC1=O)C2=O		3.72 µM (active)	
Cc1onc(-c2ccccc2)c1C(=O)N[C@@H]1C(=O)N2[C@@H](C(=O)O)C(C)(C)S[C@@H]12			9.21%
Cn1cc(C[C@@H](N)C(=O)O)c2ccccc21	inactive [at 17.3 µM]		
COc1cc(C(C)C)c(Oc2cnc(NC(CO)CO)nc2N)cc1I			-15.7%
NC(=O)Nc1cc(-c2ccc(CN3CCOCC3)cc2)sc1C(N)=O		1.48 µM (active)	
CCCCCCCCCCCC(CC1OC(=O)C1CCCCCC)OC(=O)C(CC(C)C)NC=O (stereo not given)	inactive		
O=C(C=CC#Cc1cccc(NS(=O)(=O)c2ccccc2)c1)NO		4.69 µM (active)	
O=C1NC(=O)C(=Cc2ccc3nccc(-c4ccncc4)c3c2)S1		0.418 µM (active)	
